In PubChem BioAssay AID1043 (National Center for Advancing Translational Sciences (NCATS), 2008) one finds Potency and outcome data, which are given here for 9 molecules.

Results filed as inconclusive are left out. Calls of active or inactive are those of the source. The call rests on the fitted dose curve.

This test can be described thus: H358 Cell Viability Secondary Assay for qHTS Assay for Epigenetic Modulators. To be noted: H358 NSCLC viability, MTS absorbance, 4 days. An excerpt:
NIH Molecular Libraries Screening Centers Network [MLSCN] NIH Chemical Genomics Center [NCGC] MLSCN Grant: 1 X01 MH079860-01 Assay Provider: Elisabeth D. Martinez, University of Texas SW Medical Center NCGC Assay Overview: This secondary assay characterizes selected actives identified in the qHTS of the Locus Derepression (LDR) assay (PubChem AID 597). The LDR assay detects the derepression of a GFP reporter that is stably integrated in a region of the genome of murine c127i mammary cells that is presumably silenced. Compounds that cause derepression of the locus to express GFP are identified by enumerating GFP positive cells using a laser-scanning microplate cytometer. Selected LDR actives were assayed for killing of H358 non-small cell lung carcinoma (NSCLC) cells. Certain epigenetic drugs, like histone deacetylase inhibitors, can block cancer cell growth. H358 cell viability was measured using Cell Titer 96 AQueous One (Promega), an assay which detects the ability of metabolically active cells to reduce a tetrazolium salt substrate (MTS), into a soluble formazan product that can be measured by colorimetry.
NCGC Assay Protocol Summary Viability assays: H358 cells were plated in 96-well flat bottom tissue culture dishes (Corning) and grown overnight at 37 C and 5% CO2, then treated with increasing concentrations of compounds, incubated for four days, and assayed for viability using the Cell Titer 96 AQueous One kit (Promega) according to the manufacturer's protocol. Absorbance at 490 nm and 650 nm (reference) was measured by a Spectra Max (Molecular Devices). Data were normalized to the untreated control (100% viability). Each cell line was tested in one or two independent assays, each containing 4 or 8 replicates. For further details, see R.L. Johnson, W. Huang, A. Jadhav, C.P. Austin, J. Inglese, E.D. Martinez, A Quantitative High-Throughput Screen Identifies Potential Epigenetic Modulators of Gene Expression, Analytical Biochemistry (2007), doi: 10.1016/j.ab.2007.12.028
In the case of `CC(C)C(=O)NC(c1ccco1)c1cc([N+](=O)[O-])c2cccnc2c1O` (centres undefined), the Potency was 6000 nM (active).

With `CC(/C=C/C(=O)NO)=C\[C@@H](C)C(=O)c1ccc(N(C)C)cc1`, the Potency is 40 nM (active).

For the molecule `O=Nc1ccc(O)c2ncccc12`, the Potency is 3000 nM (active).

For `COc1ccc(C(NC(=O)C(C)C)c2ccc3cccnc3c2O)cc1` (centres undefined), the Potency was 200 nM (active).

Regarding `CC(C)C(=O)NC(c1ccc(N(C)C)cc1)c1ccc2cccnc2c1O` (centres undefined), the Potency is 200 nM (active).

`CN1C(=S)SC(c2ccccc2)N(C)C1c1ccccc1` (centres undefined): the outcome was inactive.

Consider `O=C(CSc1cccc2cccnc12)NCc1ccccc1`, for which the outcome was inactive.

In the case of `CN1CCN(Cc2cc(Cl)c3cccnc3c2O)CC1`, the Potency is 2000 nM (active).

Consider `CC(C)C(=O)NC(c1ccco1)c1ccc2cccnc2c1O` (centres undefined), for which the Potency is 500 nM (active).
